Each structure is given as a SMILES string. Compounds without any hit were thinned out: in the full panel of roughly 83,000, 20% have a hit.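 Interpretation: 100, growth as untreated; towards 0, rising growth inhibition; 0, no net growth; 0 to -100, cell death. Compounds scoring below 10 were considered active.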 Activity calls are given as the source filed them.

For this test, the system named is NCI-H226 lung. Nature of the test: NCI-60 one-dose screen, 48 h (100 = growth as untreated, 0 = no growth, -100 = all killed). Particulars: 10 µM. The method, then:
Growth inhibition of the NCI-H226 human Non-Small Cell Lung tumor cell line is measured as a screen for anti-cancer activity. Cells are grown in 96 well plates and exposed to the test compound for 48 hours. Compounds are tested at a single concentration, which is 10^-5 M for most compounds. The reported endpoint is percent growth (GI% or GIPRCNT), where numbers from 0 - 100% represent growth inhibition, and numbers from -100% - 0 represent cell death. For example, a value of 40 represents 60% growth inhibition. A value of 0 means no net growth occurred over the course of the experiment. A value of -40 indicates 40% of cells at the beginning of the experiment died by the end of the experiment. A value of -100 means all cells are dead at the end of the experiment.
NCI-60 Human Tumor Cell Lines Screen was performed using the standard one-dose NCI protocol, which is described in more detail at https://dtp.cancer.gov/discovery_development/nci-60/default.htm.
Compounds with GIPRCNT values below 10 were considered active. Activity score was based on GIPRCNT using the following formula: […]
Score is 0 for GIPRCNT values of 100 or above, 50 for GIPRCNT values of 0, and 100 for GIPRCNT values of -100.
Consider `O=[N+]([O-])c1cc2c(cc1Br)C1C(C3C2C(Cl)(Cl)C(Cl)=C(Cl)C3(Cl)Cl)C(Cl)(Cl)C(Cl)=C(Cl)C1(Cl)Cl` (stereo not given), for which the growth is 86.7% (inactive).
The result for `COc1ccc(NC(=O)c2ccc3c(c2)nc(-c2ccc(Cl)cc2)n3-c2cc(C(C)(C)C)[nH]n2)cc1` reads 91.5% (inactive); that for `CCCCC(=O)N/N=C/c1cc(I)cc(I)c1O`, 73.3% (inactive); that for `O=[N+]([O-])c1ccc(C=C2C(Cl)=C(Cl)C(Cl)=C2Cl)cc1`, 62.7% (inactive).
Turning to `COC(=O)CCC(=O)c1ccccc1`, the growth is 115% (inactive).
With `OB(O)c1ccccc1`, the growth was 105% (inactive).
The result for `NS(=O)(=O)c1cc(Br)c2c(c1)S(=O)(=O)NCN2` reads 113% (inactive); that for `Cc1cc(C)c(S(=O)O)c(C)c1`, 99% (inactive).
Turning to `CCCCNNC(=O)c1ccc(Br)cc1`, the growth is 62.5% (inactive).
For `ONc1nc(NO)c2[nH]cnc2n1`, the growth was 82.8% (inactive).
`Cn1c(=O)c(S(=O)(=O)c2ccccc2)cc2ccc3c(cnn3-c3ccc(Cl)cc3)c21`: the growth was 55.6% (inactive).
With `O=C(C[Si](CC(=O)c1cccc(C(F)(F)F)c1)CC(=O)c1cccc(C(F)(F)F)c1)c1cccc(C(F)(F)F)c1`, the growth was 82.9% (inactive).
For `C[C@H]1C(=O)C23CCC1C[C@@]21O[C@@H]2C(C)(C)C=CC(=O)C23COC1=O` the value was 94.2% (inactive); for `COc1cc(C2=NN(c3ccc(S(N)(=O)=O)cc3)C(c3ccc(Cl)cc3)C2)cc(OC)c1OC` (stereo not given), 55.6% (inactive); for `Cc1nc2cc(Nc3nc(Nc4ccc(F)cc4)nc(N4CCCC4)n3)ccc2n1Cc1ccccc1`, -17.1% (active).
The result for `O=[N+]([O-])c1ccc(O)c2ncccc12` reads 81.1% (inactive); that for `Nc1nc(N)c(N=Nc2c(Br)cc(S(N)(=O)=O)cc2Br)c(N)n1`, 91.9% (inactive); that for `COc1cc(C(F)(F)F)ccc1-c1cc(-c2ccc(F)cc2)n[nH]1`, 81.1% (inactive).
For `FC(F)(F)c1cc(CNc2nc(Cl)ncc2Br)cc(C(F)(F)F)c1` the value was 93.9% (inactive); for `CON=C1C[C@]2(C[C@@H]3C[C@@H](C/C=C(\C)C[C@@H](C)/C=C/C=C4\CO[C@@H]5[C@H](O)C(C)=C[C@@H](C(=O)O3)[C@]45O)O2)O[C@H](/C(C)=C/C(C)C)[C@H]1C`, 72% (inactive).
Take `Cc1cc[n+](CCc2ccccc2)cc1`: the growth is 102% (inactive).
The result for `O=C(O)CCN1CCN(c2cccc(Cl)c2)CC1` reads 104% (inactive); that for `COc1ccc(NC(=O)COc2ccccc2)c(C(N)=O)c1`, 71.6% (inactive).
As for `OC[C@@H](O)[C@@H](O)CO`, the growth was 98.6% (inactive).
The result for `O=C1c2cc(S(=O)(=O)O)ccc2C(=O)c2c1cccc2[N+](=O)[O-]` reads 111% (inactive); that for `CN1CCN(CCCn2c3c(sc4ncccc43)c(=O)n3nnc(-c4ccccc4)c23)CC1`, 96.2% (inactive); that for `COc1ccc(-n2ncc3c4nc(OC)c(S(=O)(=O)c5ccccc5)cc4ccc32)cc1`, 45.3% (inactive).
For `COc1ncc(F)c(OC)n1` the value was 101% (inactive).
The result for `O=c1ccc2ccccc2o1` reads 102% (inactive); that for `COC(=O)c1ccc(C(=O)Nc2ccccc2N)cc1`, 73.9% (inactive).
On to `COc1ccc(C2CC(c3cc(OC)c(OC)c(OC)c3)=NN2c2ccc(S(N)(=O)=O)cc2)cc1` (stereo not given), for which the growth is 61.9% (inactive).
As for `CC(=O)Nc1ccc(S(=O)(=O)N/N=C\c2ccc(Cl)c(Cl)c2)cc1`, the growth is 100% (inactive).
For `COc1nc2c(cc1S(=O)(=O)c1ccccc1)CCc1c-2cnn1-c1ccccc1Cl` the value was 51.8% (inactive); for `CC(=O)N(CC(O)CO)c1c(I)c(C(=O)NCCO)c(I)c(C(=O)NCC(O)CO)c1I` (stereo not given), 98.7% (inactive).
For `O/N=C/c1cccs1` the value was 107% (inactive); for `N#Cc1c(O)c2c(c(O)c1C#N)C(=O)c1ccccc1C2=O`, 87.8% (inactive); for `O=C1CC2c3cc(-c4cc5ccccc5o4)ccc3CCN2C(=O)N1c1ccccc1` (stereo not given), 93.5% (inactive).
Regarding `FCOC(C(F)(F)F)C(F)(F)F`, the growth was 106% (inactive).
On to `COc1cccc(OC(=O)c2ccccc2)c1OC(=O)c1ccccc1`, for which the growth is 109% (inactive).
For `Cc1ccc2c(N/N=C\c3ccco3)cc(C)nc2n1` the value was 77.6% (inactive).

The record behind these values is PubChem BioAssay (NCI).
